Reference: the supplement of paper PMC6555819

Experiments:
Assay in all cases: PBM binding z-score (relative to random genomic background probes); higher = stronger binding; sequences stand for … in GC…GCGATTGACAGCGTAGAATGAAGG
[1] = system: PPARg:RXRa DBDmut IVT, anti-RXR (DBD mutation: RXRa K156A/R161A, NR concentration 270 nM, RXRa partner concentration 90 nM)
How it was run: (§1)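 Random background probes are the reference for binding z-scores. These scores derive from regression-normalized fluorescence on custom Agilent 4×180K protein-binding microarrays incubated 1 h with ligand-free nuclear receptor dimers. Binding was detected with antibodies against each partner (one per run).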

[2] = system: PPARg:RXRa IVT, anti-PPARg (NR concentration 270 nM, RXRa partner concentration 90 nM)
How it was run: as §1

[3] = system: PPARg DBDmut:RXRa IVT, anti-PPARg (DBD mutation: PPARg1 K132A/R137A, NR concentration 270 nM, RXRa partner concentration 90 nM)
How it was run: as §1

[4] = system: PPARg DBDmut IVT, anti-PPARg (DBD mutation: PPARg1 K132A/R137A, NR concentration 270 nM)
How it was run: as §1

[5] = system: PPARg homodimer (NR concentration 180 nM)
How it was run: as §1

[6] = system: PXR:RXRa (NR concentration 270 nM, RXRa partner concentration 90 nM)
How it was run: as §1

[7] = system: PXR homodimer (NR concentration 270 nM)
How it was run: as §1

[8] = system: RARa:RXR (NR concentration 270 nM, RXRa partner concentration 90 nM)
How it was run: as §1

[9] = system: RARa homodimer (NR concentration 270 nM)
How it was run: as §1

[10] = system: RARb:RXRa (NR concentration 270 nM, RXRa partner concentration 90 nM)
How it was run: as §1

Sequence | PBM binding z-score [1] | PBM binding z-score [2] | PBM binding z-score [3] | PBM binding z-score [4] | PBM binding z-score [5] | PBM binding z-score [6] | PBM binding z-score [7] | PBM binding z-score [8] | PBM binding z-score [9] | PBM binding z-score [10]
ATCTCTAGGTAATCAAGTTCAGTGAATGCCGAAC | 2.71 | 2.29 | 0.964 | 0.455 | 0.892 | 1.95 | 2 | 0.799 | 0.778 | 1
CCGACTGGGGCAAAGGTTACCATACTCAGTACGA | 4.37 | 6 | 0.389 | -0.153 | 1.16 | 2.32 | -0.304 | 3.94 | 0.0257 | 2.4
ACTAGCACGCCAAGTTTGGGTCACTCAAACAAAG | -0.764 | 0.325 | -0.643 | -0.578 | 0.00723 | 0.524 | -0.537 | 0.981 | -0.534 | 1
TCTTGTAGATCAAAGGTTAAGTAAGCCGAAGCCT | 2.31 | 3.98 | 0.677 | 0.732 | 0.931 | 2.16 | 0.0156 | 3.2 | 0.12 | 2.23
TCTATTAGTTGAAGGACAACCGACGAGTCCGTTT | 2.84 | 0.286 | 0.961 | 1.19 | 1.31 | 1 | 1.09 | 0.65 | 1.51 | 0.981
GCTGCTAGGTCAGGTTGGTCAGCTATCGGGTACG | 2.93 | 2.58 | -0.776 | -0.675 | 1.22 | 0.328 | -0.458 | 0.73 | -0.348 | 3.46
GCGACTGCGGCATCAGCAGGTTACCATAACTTAA | -0.255 | -0.657 | -1.23 | -0.596 | -0.378 | -0.379 | -0.376 | -0.0824 | -0.219 | -0.277
CGTAGCAGGCCAATCTGGGTCACTCAAGGCTTGA | 4.39 | 5.41 | 0.0881 | -0.653 | 0.384 | 1.07 | -0.642 | 1.47 | -0.582 | 1.48
TAGCCTAGGTCATTGGTCCAGTATAGTACGCATC | 2.05 | 2.93 | 0.413 | 0.614 | 1.51 | 1.76 | 0.043 | 2.39 | 0.179 | 3.58
CGTCCAAGGTCAAGGTCAGCGAAAGAGACTCGAA | 3.83 | 4.71 | 0.201 | -0.753 | 3.43 | 4.67 | 0.58 | 4.95 | 0.668 | 5.52
ATCTCTAGGTAAGACTCAGTTGAGTGAAGAACGC | 1.79 | 0.839 | 0.212 | 0.517 | 0.307 | -0.135 | 0.188 | -0.38 | 0.696 | 0.11
CCTACTGGCCCAAAGGTCATTGATTCCAATGCTC | 0.578 | 3.61 | -0.204 | -0.16 | 2.07 | 5 | 0.894 | 4.8 | 1.12 | 4.44
ACTAGCAGGCCAAGTTGGGGTCACTCAAACAAAG | 1.25 | 2.36 | -0.0232 | -0.538 | 2.25 | 5.29 | 1.2 | 5.79 | -0.0777 | 3.14
AGAATGAGGTTATTAGGATCAGGGAATTGCGGTC | 3.64 | 3.55 | 0.306 | 0.466 | 1.24 | 1.38 | 0.752 | 1.57 | 1.06 | 1.53
TCTAGCAAGCCAGAGGGTCACTCAAGAGGTACGG | 0.615 | -0.0358 | -1.2 | -1.18 | 0.24 | 0.871 | -0.204 | 1.96 | -0.908 | 1.62
TAGCCTAGGTCATGGGCCAGTAAACCACGCGAAC | 1.71 | 3.46 | 0.0624 | 0.0351 | 1.25 | 1.83 | -0.321 | 2.72 | -0.171 | 3.98
TAGCCTAGGTCATGGGCCAGAATACCACGCGAAC | 1.38 | 3.09 | -0.303 | -0.638 | 0.86 | 1.54 | -0.601 | 2.51 | 0.121 | 3.73
CCTACTGGGCCATTCAGAGGTCATTCATCATATG | 4.22 | 4.45 | -0.0468 | 0.03 | 2.18 | 4.81 | 2.5 | 4.07 | 0.581 | 2.9
ATAAGTAGGTTATCGGGTCATTCAGTTTGCGCAT | 7.58 | 7.8 | 5.22 | 5.33 | 3.5 | 3.91 | 7.66 | 3.84 | 2.2 | 2.61
TCTAGTAGTTGATTAGGGCAACCGAAACAGCGGA | 1.59 | 1.34 | -0.69 | 0.23 | -0.0887 | 0.0313 | -0.395 | 0.285 | -0.475 | 0.581
AGTTAAAGTTCATCTAGGTAACGTAAGATATGCT | 1.51 | 3.39 | 1.68 | 1.41 | 2.77 | 4.75 | 6.53 | 3.23 | 2.39 | 4.79
TCGAGTAGGTTACGGGCATTCAGAATGGCGTCGA | 3.6 | 3.2 | -0.359 | -0.95 | -0.405 | 0.127 | -0.967 | 0.109 | -1.16 | 1.29
TATACAGGGTCAAAGGCCACAGTACGAATGTCGA | 2.84 | 5.48 | 3.56 | 1.95 | 3.1 | 4.85 | 0.619 | 7.09 | 1.53 | 4.45
CCTAGCAGGCGAATCTGGGTCACTCAAGGCTTGA | 4.47 | 5.39 | -1.46 | -1.28 | 0.225 | 0.221 | -0.605 | 1.13 | -0.282 | 0.812
CGTCCAAGTTCAAGGTAACGTAACAGAAAGCAGC | 0.65 | 0.654 | 0.76 | 0.315 | 1.63 | 2.73 | 1.61 | 1.95 | 0.657 | 3.36
